High-throughput results deposited in PubChem by The Scripps Research Institute Molecular Screening Center.
Most compounds without a hit are left out; they make up all but 0.86% or so of the library.
IDE cell inh: human IDE inhibitors in live cells, primary screen, fluorescence polarization, HEK cells, FAbetaB substrate; FAbetaB cleavage; inhibition, % at 5.59 µM; Insulin-degrading enzyme (Homo sapiens), P14735; actives 0.41% (n = 320,000);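 active = percent inhibition above the average of all tested compounds plus 3 SD, set per screening campaign, cut at about 16% in these data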;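 also: IDE supplied by intact live HEK cells; FP after avidin binding of uncleaved biotin substrate so inhibition keeps polarization high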
NOD2-RIPK2 inh: NOD2-RIPK2 binding disruptors in cells, primary screen, fluorescence, CHO cells, BLA complementation; CCF4 ratio; inhibition, % at 4.98 µM; Receptor-interacting serine/threonine-protein kinase 2 (Homo sapiens), O43353; actives 0.38% (n = 360,000); in the data active = inhibition above about 21%
TLR9-MyD88 block: inhibitors of TLR9-MyD88 association in cells, primary screen, cell-based, CHO, BLA complementation, fluorescence | actives 0.21% (n = 340,000) | Toll-like receptor 9 (Homo sapiens) + Myeloid differentiation primary response protein … | CCF4 FRET ratio | inhibition, % at 4.98 µM;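 active = inhibition above the mean over all tested compounds plus 3 SD, cut at about 21% in these data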
TLR4-MyD88 BLA: inhibitors of TLR4-MyD88 association in cells, primary screen, cell-based, HeLa CL3-4, BLA complementation, FRET ratio. Toll-like receptor 4 (Homo sapiens) + Myeloid differentiation primary response protein …. HeLa CL3-4 TLR4/MyD88 BLA complementation. inhibition, % at 8.4 µM. actives 0.18% (n = 200,000). AID 861, 2007; in the data active = inhibition above about 25%
Target sequence (O00206 whole entry, looked up): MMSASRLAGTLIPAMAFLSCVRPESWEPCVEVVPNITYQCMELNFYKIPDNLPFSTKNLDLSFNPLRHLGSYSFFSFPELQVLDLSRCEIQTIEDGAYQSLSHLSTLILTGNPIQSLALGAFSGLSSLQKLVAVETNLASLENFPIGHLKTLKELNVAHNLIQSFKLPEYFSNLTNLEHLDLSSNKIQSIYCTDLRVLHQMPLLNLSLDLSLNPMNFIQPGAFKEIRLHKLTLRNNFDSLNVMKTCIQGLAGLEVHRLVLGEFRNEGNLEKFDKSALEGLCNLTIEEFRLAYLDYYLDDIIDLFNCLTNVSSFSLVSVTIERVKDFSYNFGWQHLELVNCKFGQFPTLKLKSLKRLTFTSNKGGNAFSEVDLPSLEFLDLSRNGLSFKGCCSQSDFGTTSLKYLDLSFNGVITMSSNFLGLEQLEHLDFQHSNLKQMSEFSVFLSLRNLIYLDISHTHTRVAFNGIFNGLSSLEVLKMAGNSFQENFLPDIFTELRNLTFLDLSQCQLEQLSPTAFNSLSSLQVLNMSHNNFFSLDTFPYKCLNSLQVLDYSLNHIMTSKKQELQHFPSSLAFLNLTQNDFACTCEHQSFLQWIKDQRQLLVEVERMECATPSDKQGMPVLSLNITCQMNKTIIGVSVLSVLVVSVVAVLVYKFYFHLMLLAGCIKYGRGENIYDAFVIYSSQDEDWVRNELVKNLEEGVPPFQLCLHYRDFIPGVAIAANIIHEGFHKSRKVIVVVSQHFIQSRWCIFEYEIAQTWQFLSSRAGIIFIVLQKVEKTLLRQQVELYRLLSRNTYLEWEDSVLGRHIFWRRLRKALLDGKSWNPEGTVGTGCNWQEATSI
Target sequence (Q99836 whole entry, looked up): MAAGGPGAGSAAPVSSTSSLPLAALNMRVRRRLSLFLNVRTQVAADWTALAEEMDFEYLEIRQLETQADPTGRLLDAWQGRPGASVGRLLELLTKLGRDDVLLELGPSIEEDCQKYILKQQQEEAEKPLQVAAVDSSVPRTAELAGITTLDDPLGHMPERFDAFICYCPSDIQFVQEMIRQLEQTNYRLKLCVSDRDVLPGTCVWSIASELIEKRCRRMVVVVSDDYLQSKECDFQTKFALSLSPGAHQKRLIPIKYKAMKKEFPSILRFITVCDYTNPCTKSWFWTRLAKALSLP
IDE cell activ: human IDE activators in live cells, primary screen, fluorescence polarization, HEK cells, FAbeta-B substrate. Insulin-degrading enzyme (Homo sapiens), P14735. FAbeta-B cleavage; 0% vehicle, 100% cell-free pure enzyme wells. activation, % at 5.96 µM. actives 0.073% (n = 340,000). AID 493087, 2011;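 active = activation above the mean of all tested compounds plus 3 SD, set per screening campaign, cut at about 17% in these data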
TLR4-MyD88 conf: TLR4-MyD88 association inhibitors, retest, confirmation, cell-based, HeLa CL3-4, BLA complementation, FRET ratio; shares compounds with TLR4-MyD88 BLA; CCF4 FRET ratio; inhibition, % at 8.4 µM; actives 50% (n = 350); AID 941, 2007;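 active = mean inhibition across three repeat runs above about 25% carried over from the earlier screen, limit read from the data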
BLA inh HeLa: beta-lactamase inhibition flagged in TLR4-MyD88 counter-screen; shares compounds with TLR4-MyD88 BLA; HeLa BLA reporter, CCF4 FRET ratio; inhibition, % at 8.4 µM; actives 63% (n = 350); AID 1237;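 active = mean inhibition over three repeats above about 26% taken from the earlier screen, limit read from the data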;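 also: HeLa cells stably expressing beta-lactamase reporter as counterscreen for TLR4-MyD88 inhibitors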
IDE inh confirm: human IDE inhibitors in live cells, confirmation, fluorescence polarization, HEK cells, FAbetaB substrate; shares compounds with IDE cell inh; FAbetaB cleavage; inhibition, % at 5.59 µM; actives 51% (n = 1,200);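 active = mean inhibition across triplicate wells above the cutoff set by the earlier primary insulin-degrading enzyme screen, cut at about 16% in these data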
HEK cytotox: cytotoxicity in HEK cells, cytotoxicity control for IDE inhibitor project, cell-based, luminescence | shares compounds with IDE cell inh | HEK293 cytotoxicity, ATP luminescence | inhibition, % at 5.59 µM | actives 28% (n = 1,200); in the data active = inhibition above about 22%
TLR9-MyD88 conf: TLR9-MyD88 association inhibitors, retest, confirmation, cell-based, CHO, BLA complementation, fluorescence, triplicate | actives 51% (n = 680) | shares compounds with TLR9-MyD88 block | CCF4 FRET ratio | inhibition, % at 4.98 µM;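 active = mean inhibition across three repeats above about 21% taken from the earlier screen, limit read from the data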;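 also: blue over green emission ratio reports constitutive TLR9 MyD88 association via BLA complementation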
BLA counter-1: beta-lactamase reporter inhibitors in CHO cells, artefact control for TLR9-MyD88 binding inhibitor project, cell-based, fluorescence; shares compounds with TLR9-MyD88 block; CHO-BLA cells, CCF4 FRET ratio, BLA reporter; inhibition, % at 4.98 µM; actives 7% (n = 680); AID 540251, 2011;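 active = mean inhibition above a 50% cutoff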;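 also: counterscreen of TLR9-MyD88 hits on CMV-driven BLA in CHO-K1 cells; higher means less blue over green ratio so more BLA blockade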
TLR9 CHO cytotox: CHO cell viability loss – luminescence, single concentration, cytotoxicity control for TLR9-MyD88 binding inhibitor project. shares compounds with TLR9-MyD88 block. TLR9-MyD88 CHO cells cytotoxicity. inhibition, % at 4.98 µM. actives 39% (n = 680). AID 588336, 2011; in the data active = inhibition above about 11%
NOD2-RIPK2 conf: NOD2-RIPK2 binding disruptors, retest, confirmation, fluorescence, CHO cells, BLA complementation, triplicate. inhibition, % at 4.98 µM. CCF4 FRET. shares compounds with NOD2-RIPK2 inh. AID 624370, 2012. actives 70% (n = 1,200);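 active = mean inhibition across replicates above a set limit taken from the earlier primary screen, cut at about 21% in these data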
BLA counter-2: counter-screen for NOD2-RIPK2 interaction inhibitors: BLA reporter; shares compounds with NOD2-RIPK2 inh; CHO BLA reporter, CCF4 FRET ratio, counterscreen; inhibition, % at 4.98 µM; actives 57% (n = 1,200);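 active = mean inhibition above the low-control mean inhibition plus three low-control SD, cut at about 11% in these data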
Numbers stand for hits; – = inactive; · = not tested or not shown.

SMILES	IDE cell inh	NOD2-RIPK2 inh	TLR9-MyD88 block	TLR4-MyD88 BLA	IDE cell activ	TLR4-MyD88 conf	BLA inh HeLa	NOD2-RIPK2 conf	BLA counter-2	others
Cc1ccccc1SCC(=O)N1CCN(c2ccc(C(F)(F)F)cn2)CC1	–	–	–	–	–	·	·	·	·
COc1ccc(C)cc1Nc1n[n+](-c2ccccc2)c(-c2c(OC)ccc3ccccc23)s1	–	–	–	·	–	·	·	·	·
Cc1cc(C)c(CN2CCN(C(=O)CC[C@H]3O[C@@H](n4cnc5c(NC(=O)c6ccccc6)ncnc54)[C@H](O)[C@@H]3O)CC2)c(C)c1	·	–	·	·	·	·	·	·	·
Cc1cc(C)cc(-c2nnc(SCC(=O)N3CCN(C(=O)c4ccco4)CC3)o2)c1	–	–	–	–	–	·	·	·	·
N#C/C(=C\c1cn(Cc2ccc(F)cc2)c2ccccc12)C(=O)NCc1ccco1	–	31	78	63	–	73	100	82	85
CCOC(=O)c1sc(Nc2ccccc2)nc1C	–	–	–	–	–	·	·	·	·
O=C(Cc1csc(-c2ccccc2)n1)NCc1cccs1	–	–	–	–	–	·	·	·	·
CCN(CC)C(=O)Cn1cc(C(=O)C(=O)N2CCN(C)CC2)c2ccccc21	–	–	–	·	–	·	·	·	·
CCCCNC(=O)COC(=O)c1c2c(nc3ccccc13)/C(=C/c1cccs1)CC2	–	52	48	56	–	50	83	67	77	TLR9-MyD88 conf=43;BLA counter-1=–;TLR9 CHO cytotox=–
CCCN1C(=O)/C(=C\C=C2\N(CC)c3ccccc3C2(C)C)SC1=S	·	–	–	–	–	·	·	·	·
CC(=O)c1sc2nc(-c3ccc(C)cc3)c3c(c2c1N)CCCC3	–	36	51	26	–	32	61	57	68	TLR9-MyD88 conf=41;BLA counter-1=–;TLR9 CHO cytotox=–
CCC1CCCCN1CCCNC(=O)Cn1c(=O)c2cccn2c2ccccc21 (stereo not drawn)	–	–	–	·	–	·	·	·	·
O=C(N/N=C/c1c(O)ccc2ccccc12)c1cccc(C(F)(F)F)c1	180.3	–	–	–	–	·	·	·	·	IDE inh confirm=137.4;HEK cytotox=114.5
O=C(CCC(=O)NC1CCCCC1)NCc1ccc(F)cc1	–	–	–	·	–	·	·	·	·
Cc1c(Cl)cccc1N=C(N)N=C(N)N	–	–	–	–	–	·	·	·	·
COC(=O)c1sccc1NC(=O)Nc1cccc(C)c1	–	–	–	–	–	·	·	·	·
O=C1c2cccc3c([N+](=O)[O-])ccc(c23)C(=O)N1c1ccc(Cl)cn1	–	85	73	86	–	87	111	·	·	TLR9-MyD88 conf=68;BLA counter-1=86;TLR9 CHO cytotox=94
CCCSc1nnc(NC(=O)c2sc3nc(-c4cccs4)ccc3c2N)s1	–	–	21	30	–	–	31	·	·	TLR9-MyD88 conf=23;BLA counter-1=–;TLR9 CHO cytotox=–
CC1(C)CC(=O)C/C(=N\NC(=O)Cc2ccccc2)C1	–	–	–	–	–	·	·	·	·
CSc1nnc(NC(=O)c2nc(S(=O)(=O)Cc3cccc(C)c3)ncc2Cl)s1	–	–	–	·	–	·	·	·	·
CC(C)C[C@H](NC(=O)C1CC(=O)N(c2ccc3c(c2)OCO3)C1)C(=O)NC1CCCC1 (stereo partly drawn)	–	–	–	·	–	·	·	·	·
Cc1ccc(-n2c(Cl)c(Cl)nc(Cl)c2=O)cc1	–	84	48	27	–	–	–	·	·	TLR9-MyD88 conf=49;BLA counter-1=–;TLR9 CHO cytotox=99
CNC(=O)NC(=O)C(C)OC(=O)c1c2c(nc3ccccc13)/C(=C/c1cccs1)CC2 (stereo not drawn)	–	56	51	51	–	55	85	72	81	TLR9-MyD88 conf=51;BLA counter-1=63;TLR9 CHO cytotox=11
O=C(N/N=C/c1ccco1)c1cc([N+](=O)[O-])cc([N+](=O)[O-])c1	–	–	–	–	–	·	·	·	·
Cc1[nH]c2ccccc2c1/C=C/C(=O)c1ccccc1	–	44	40	27	–	27	49	43	49	TLR9-MyD88 conf=–;BLA counter-1=–;TLR9 CHO cytotox=–
SMILES	IDE cell inh	NOD2-RIPK2 inh	TLR9-MyD88 block	TLR4-MyD88 BLA	IDE cell activ	TLR4-MyD88 conf	BLA inh HeLa	NOD2-RIPK2 conf	BLA counter-2	others
Cc1cc(/C=C2\Sc3ccccc3N2C)cc(C)[n+]1CC1CCCO1 (stereo not drawn)	·	–	·	36	·	–	41	·	·
Cc1ccc2nc(/C(C#N)=C\c3ccc([N+](=O)[O-])o3)[nH]c2c1	–	27	24	84	–	83	96	86	70	TLR9-MyD88 conf=57;BLA counter-1=70;TLR9 CHO cytotox=75
CCN(CC)c1ccc2c(c1)oc(=O)c1c(Cl)cc(=O)oc12	–	62	50	80	–	87	109	89	84	TLR9-MyD88 conf=51;BLA counter-1=74;TLR9 CHO cytotox=73
CN1OC(CC(=O)O)N(c2ccc(Cl)cc2)C1=O (stereo not drawn)	–	–	–	–	–	·	·	·	·
O=C(Cc1ccc(-c2ccccc2)cc1)NCCN1CCOCC1	–	–	–	–	–	·	·	·	·
Cc1ccc(S(=O)(=O)N2CCCCC2)cc1C(=O)OCC(=O)N1c2ccccc2NC(=O)C1(C)C	–	–	–	·	–	·	·	·	·
Nc1ccc(/C=C/C(=O)c2cccs2)cc1	–	30	23	25	–	–	37	40	34	TLR9-MyD88 conf=–;BLA counter-1=–;TLR9 CHO cytotox=–
COc1ccc(/C=C/C(=O)C2(O)CCCCC2)cc1	–	–	–	·	–	·	·	·	·
CCN(CC)c1ccc(/C=C/C(=O)c2ccc(Br)cc2)cc1	163	59	34	55	–	53	74	78	79	IDE inh confirm=61;HEK cytotox=–;TLR9-MyD88 conf=39;BLA counter-1=–;TLR9 CHO cytotox=–
